Results taken from PubChem BioAssay (NCI).
The panel holds about 83,000 compounds, 20% with a hit somewhere; the sample as a whole holds those more often.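 The test compound was applied at a single concentration to cells in 96-well plates for 48 hours, and percent growth was recorded.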 A number with no mark means an inactive call. Activity calls are given as the source filed them. How the source made its calls: active means growth percent below 10; inactive means the rest.

Legend:
Assay in all cases: NCI-60 one-dose screen, 48 h (100 = growth as untreated, 0 = no growth, -100 = all killed)
Conditions in all cases: 10 µM unless noted
DU-145 prostate = system: DU-145 prostate
K-562 leukemia = system: K-562 leukemia
MALME-3M melanoma = system: MALME-3M melanoma
MDA-MB-231 breast = system: MDA-MB-231 breast
RXF 393 renal = system: RXF 393 renal
SF-268 CNS = system: SF-268 CNS
SF-295 CNS = system: SF-295 CNS
SF-539 CNS = system: SF-539 CNS
UACC-257 melanoma = system: UACC-257 melanoma
M14 melanoma = system: M14 melanoma
HCT-15 colon = system: HCT-15 colon
HT29 colon = system: HT29 colon
SNB-75 CNS = system: SNB-75 CNS
SNB-19 CNS = system: SNB-19 CNS
U251 CNS = system: U251 CNS
PC-3 prostate = system: PC-3 prostate
UACC-62 melanoma = system: UACC-62 melanoma
LOX IMVI melanoma = system: LOX IMVI melanoma
SK-MEL-28 melanoma = system: SK-MEL-28 melanoma
SK-MEL-5 melanoma = system: SK-MEL-5 melanoma

| Structure (SMILES) | growth (DU-145 prostate) [%] | growth (K-562 leukemia) | growth (MALME-3M melanoma) | growth (MDA-MB-231 breast) [%] | growth (RXF 393 renal) | growth (SF-268 CNS) [%] | growth (SF-295 CNS) [%] | growth (SF-539 CNS) | growth (UACC-257 melanoma) [%] | growth (M14 melanoma) | growth (HCT-15 colon) | growth (HT29 colon) | growth (SNB-75 CNS) [%] | growth (SNB-19 CNS) [%] | growth (U251 CNS) [%] | growth (PC-3 prostate) | growth (UACC-62 melanoma) | growth (LOX IMVI melanoma) [%] | growth (SK-MEL-28 melanoma) | growth (SK-MEL-5 melanoma) |
| --- | --- | --- | --- | --- | --- | --- | --- | --- | --- | --- | --- | --- | --- | --- | --- | --- | --- | --- | --- | --- |
| CNC(=O)c1cc(Oc2ccc3nc(NC(=O)c4cccc(OC(F)(F)F)c4)sc3c2)ccn1 | 75.4 | 61.8% | 76.8% | 76.1 | -1.69% (active) | 81.8 | 77.8 | 63.9% | 77.6 | 93.9% | 81.7% | 86% | 45.5 | 81.3 | 84.3 | 73% | 78.4% | 85.2 | 85.3% |  |
| N#Cc1c(-c2cccs2)cc(-c2cnccn2)nc1SCC(=O)Nc1ccc(Br)cc1 | 70 | 67.4% | 118% | 72.2 | 19.3% | 82.3 | 90.2 | 93.3% | 106 | 91.7% | 82.9% | 90.9% | 50.6 | 69.4 | 83 | 86.9% | 78.9% |  | 89.7% | 91.1% |
| CN1CCC(n2cc(Nc3ncc4c(=O)n(-c5c(Cl)cccc5Cl)cc(Br)c4n3)cn2)CC1 | 23.1 | 6.48% (active) | 69.5% | 22 | -58.3% (active) | 39.7 | 42.4 | 5.25% (active) | 82.1 | 35% | 17.1% | 6.54% (active) | 17.1 | 41.7 | 27.6 | 51.3% | 77.8% | 11.9 | 63.4% |  |
| CCNC(=O)N1CCc2cc(OC)c(OCCc3ccc(OC)nc3)cc2C1c1ccc(OC)cc1C (stereo not drawn) | 40.6 | 20% | 49.5% | 52.8 | 24.7% | 32.9 | 18.2 | 22.6% | 47 | 29.7% | 14% | 5.66% (active) | 25.9 | 34.5 | 26.2 | 37.8% | 22.7% |  | 43.9% | 23.6% |
| O=C(Nc1nc2ccc([N+](=O)[O-])cc2s1)Nc1ccccc1Br | 46.5 | 20.7% | 14.6% | 72.7 | 62.2% | 38.3 | 38.1 | 39.9% | 30.4 | 54.5% | 24.3% | 44.9% | 77.3 | 20.5 | 10.6 | 3.13% (active) | 32.3% | 44.8 | 48.8% | -3.21% (active) |
| COc1ccc(C2c3sc4c(C)cccc4c3Oc3nc(CC(=O)Nc4ccccc4)[nH]c(=O)c32)cc1 (stereo not drawn) | 83.7 | 52.1% | 98% | 69.8 | 8.26% (active) | 77.4 | 83.1 | 86.9% | 94.9 | 89% | 51.9% | 94.1% | 39.4 | 89 | 106 | 83.1% | 63.2% |  | 76% | 76.9% |
| C=C(C)[C@@H]1CC[C@]2(COC)CC[C@]3(C)[C@H](CC[C@@H]4[C@@]5(C)CCCNC(C)(C)[C@@H]5CC[C@]43C)[C@@H]12 | 57.9 | -47.7% (active) | -4.67% (active) | 62.8 | -4.43% (active) | 78.9 | 58.3 | 51.7% | 13.3 | -39.4% (active) | 2.81% (active) | 13.7% | 76.3 | 66.5 | 22.2 | 39.5% | 75.2% |  | -61.2% (active) | 48.1% |
| Cc1cc(C(NC(=O)CCCCCNc2cccc3c2C(=O)N(C2CCC(=O)NC2=O)C3=O)c2ccc3c(c2)OC(F)(F)O3)c(O)c2ncccc12 (stereo not drawn) | 51.9 | 30.2% | 84.5% | 55.2 | 86.4% | 47.8 | 48.2 | 56.3% | 98.5 | 70.2% | 72.2% | 71.8% | 50.8 | 51.6 | 33.6 | 32.3% | 63.3% | 57.9 | 81% | 37% |
| COc1ccc(-c2nc3ccc(-c4nnc(SCC(=O)Nc5ccc(C(=O)/C=C/c6ccc(Cl)cc6)cc5)o4)cc3[nH]2)cc1 | 104 | 93.9% | 96.1% | 94.8 | 98.2% | 94.9 | 95.9 | 87.1% | 107 | 105% | 86.1% | 104% | 94.7 | 108 | 94.3 | 94.9% | 94% |  | 101% | 98.9% |
| CN1CCN(c2nc(-c3csc(-c4ccccc4)n3)cc3ccccc23)CC1 | 30.8 | -35.1% (active) | 49% | 38.4 | -4.62% (active) | 53 | 74.7 | 57.5% | 46.6 | -70.8% (active) | -48.6% (active) | -52% (active) | 70.5 | 66.1 | 36.7 | 28.9% | -38.4% (active) |  | -25.2% (active) | 58.7% |
| Cc1ccc(N2C(=O)/C(=C/C=C/c3ccco3)SC2=S)cc1 | 100 | 61.2% | 91.4% | 94.9 | 74.6% | 105 | 99.1 | 101% | 88.3 | 103% | 88.4% | 102% | 98.1 | 92.4 | 93.8 | 73.3% | 89% |  | 95.8% |  |
| CCCCNNC(=O)c1ccc(-c2cccc(F)c2F)cc1 | 28.9 | 21.8% | 9.92% (active) | 51.3 | -34% (active) | 55.6 | 28.2 | 40.8% | 23.5 |  | 55.1% | 10.6% | 80.7 | 54.6 | 36 | 45.9% | 8.48% (active) | 21.8 | 25.7% | 5.84% (active) |
| Cc1cc(C)n(C(=O)c2sc(=S)n(-c3ccccc3)c2N=Nc2c(N)n[nH]c2N)n1 | 110 | 105% | 73.9% | 89.2 | 116% | 104 | 104 | 99.1% | 106 |  | 108% | 103% | 109 | 105 | 104 | 98.7% | 98.2% | 101 | 106% | 103% |
| Cc1cc(C)cc(C(=O)Nc2cccc(C#Cc3cccc4[nH]nc(N)c34)c2)c1 | 71.9 | 9.8% (active) | 86.2% | 40 | -10.9% (active) | 55 | 65 | 38.6% | 90.7 | 43.5% | 33.8% | 41.7% | 40.3 | 99.5 |  | 33.6% | 60.5% | 43.2 | 72% |  |
| C=C(C=O)[C@@H]1CC[C@]2(CO)CC[C@]3(C)[C@H](CC[C@@H]4[C@@]5(C)CCCNC(C)(C)[C@@H]5CC[C@]43C)[C@@H]12 | 53 | -1.23% (active) | 67% | 90.8 | 94.2% | 83.9 | 83.1 | 71.8% | 72.3 | 61.3% | -8.29% (active) | -3.52% (active) |  | 79.7 | 29.8 | 11.4% | 83.2% |  | 47.1% | 78% |
| NS(=O)(=O)c1ccc(Nc2nc(SCC(=O)c3ccc(Cl)cc3)nc3c2CCCC3)cc1 | 41.1 | 27.9% | 66.6% | 49.6 | 35.6% | 62.2 | 50.3 | 62.3% | 62.3 | 59.6% | 22.1% | 8.57% (active) | 85.8 | 65.9 |  | 31.4% | 48.2% | 23.6 | 68.5% | 65.8% |
